Among the data in the antibiotic and cytotoxicity screens of Wong et al. (2023) are cytotoxicity call values, retold here.

Screen size: about 39,000 compounds; about 3,300 (8.5%) were called active. Many of the other results were omitted from the sample, so actives are more common in it than they were.

The subject of this test is HepG2. Put plainly: cytotoxicity call (relative viability < 0.9). As to conditions: 10 µM.
`Cc1noc(C)c1NC(=O)Nc1ccc2c(c1)CC(=O)N([C@H](C)CO)C[C@H](C)[C@@H](CN(C)C(=O)Nc1cccc3ccccc13)O2`: the cytotoxicity call is “inactive”. As for `COc1ccc(S(=O)(=O)Nc2ccc3c(c2)CC(=O)N([C@@H](C)CO)C[C@H](C)[C@@H](CN(C)Cc2ccncc2)O3)cc1`, the entry is “inactive”. Regarding `CN(C)CC(=O)Nc1ccc2c(c1)C(=O)N(C)[C@H]1CC[C@H](CC(=O)Nc3cccc(Cl)c3)O[C@@H]1CO2`, the cytotoxicity call was “inactive”. Consider `C[C@@H]1CN([C@@H](C)CO)C(=O)Cc2cc(NC(=O)Nc3cccc4ccccc34)ccc2O[C@H]1CN(C)Cc1ccc(Oc2ccccc2)cc1`, for which the cytotoxicity call is “inactive”. Regarding `O=C(C[C@H]1CC[C@@H]2[C@H](COC[C@H](O)CN2S(=O)(=O)c2ccccc2)O1)N1CCOCC1`, the cytotoxicity call is “inactive”.

As to `CO[C@@H]1[C@@H](O[C@@H]2O[C@H](C)[C@@H](O[C@H]3C[C@@](C)(O)[C@@H](OC(=O)CC(C)C)[C@H](C)O3)[C@H](N(C)C)[C@H]2O)[C@@H](CC=O)C[C@@H](C)[C@@H](O)/C=C\C=C/C[C@@H](C)OC(=O)C[C@H]1OC(C)=O`, the cytotoxicity call is “inactive”. As for `C[C@@H]1CN([C@H](C)CO)C(=O)c2cc(C#CCc3ccccc3)cnc2O[C@H]1CN(C)C(=O)C1CCOCC1`, the entry is “inactive”; as for `CC(C)NC(=O)N(C)C[C@@H]1Oc2c(NC(=O)Nc3ccc4c(c3)OCO4)cccc2C(=O)N([C@H](C)CO)C[C@H]1C`, “inactive”.

As for `Cc1cn(Cc2ccccc2)c(=O)[nH]c1=O`, the cytotoxicity call was “inactive”. The same measure for `Cc1ccc(S(N)(=O)=O)cc1`: “inactive”. On to `COc1ccc(CN(C)C[C@@H]2OCCCC[C@H](C)Oc3ccc(NC(=O)NC(C)C)cc3C(=O)N([C@H](C)CO)C[C@@H]2C)cc1`, for which the cytotoxicity call was “inactive”.

Consider `C[C@@H]1CCCCO[C@H](CN(C)S(C)(=O)=O)[C@@H](C)CN([C@H](C)CO)C(=O)c2cc(NC(=O)Nc3cccc4ccccc34)ccc2O1`, for which the cytotoxicity call is “inactive”. Consider `CCOc1ccnc2c1c(=O)n(CC(N)=O)c(=O)n2C`, for which the cytotoxicity call was “inactive”. On to `O=c1[nH]c(=O)n([C@H]2C[C@H](O)[C@@H](CO)O2)cc1F`, for which the cytotoxicity call was “inactive”. The same measure for `COCC(=O)N(C)C[C@@H]1Oc2cc(-c3ccc(C#N)cc3)ccc2S(=O)(=O)N([C@H](C)CO)C[C@H]1C`: “inactive”; for `C[C@H]1CCCCO[C@@H](CN(C)CC2CCCCC2)[C@@H](C)CN([C@@H](C)CO)C(=O)c2cc(NC(=O)c3ccccc3)ccc2O1`: “inactive”. As for `CC1(C)CCC2=C(O1)C(=O)c1ccccc1C2=O` [alpha-LAPACHONE ], the cytotoxicity call was “inactive”. As to `C[C@@H]1CCCCO[C@H](CN(C)Cc2ccc3c(c2)OCO3)[C@H](C)CN([C@H](C)CO)C(=O)c2cc(NC(=O)Nc3ccc(F)cc3)ccc2O1`, the cytotoxicity call is “inactive”. The same measure for `C[C@@H]1CN([C@@H](C)CO)C(=O)c2cc(C#Cc3ccncc3)cnc2O[C@H]1CN(C)S(=O)(=O)c1ccccc1F`: “active”. As for `C[C@@H]1CCCCO[C@@H](CN(C)C(=O)Cc2ccccc2)[C@H](C)CN([C@@H](C)CO)C(=O)c2cc(NC(=O)Nc3ccc(C(F)(F)F)cc3)ccc2O1`, the entry is “inactive”. The same measure for `Cc1ccc(S(=O)(=O)Nc2ccc3c(c2)CC(=O)N([C@H](C)CO)C[C@H](C)[C@@H](CN(C)S(=O)(=O)c2cccs2)O3)cc1`: “inactive”; for `COc1ccc([Si](C)(C)[C@@H]2[C@@H](CCn3cc([C@H](O)c4ccccc4)nn3)O[C@]3(C(=O)N(Cc4cccc(N5C(=O)c6cccc7cccc5c67)c4)c4ccccc43)[C@H]2C)cc1`: “inactive”.

On to `C[C@@H]1CN([C@@H](C)CO)S(=O)(=O)c2ccc(C#Cc3ccncc3)cc2O[C@H]1CN(C)C(=O)C1CCC1`, for which the cytotoxicity call was “active”. With `C[C@@H]1CN([C@@H](C)CO)C(=O)c2cccc(NC(=O)Nc3ccc4c(c3)OCO4)c2O[C@H]1CN(C)Cc1ccc(C(F)(F)F)cc1`, the cytotoxicity call is “active”. As to `C[C@H](CO)N1C[C@H](C)[C@H](CN(C)Cc2ccc(Oc3ccccc3)cc2)Oc2ccc(NC(=O)C3CC3)cc2CC1=O`, the cytotoxicity call is “inactive”. For `COc1ccc2c(c1)OCC(Cc1ccc(OC)c(OC)c1)C2=O` (stereo not drawn), the cytotoxicity call was “active”.

For `Cn1nnc(NCc2ccccc2)n1`, the cytotoxicity call was “inactive”. For `C=CCC[C@H](Cc1ccc(F)cc1)C(=O)OC[C@@H](Cc1c[nH]c2ccccc12)NC(=O)[C@@H](CC=C)CC(=O)N(CCO)Cc1ccccc1`, the cytotoxicity call is “active”. The same measure for `C[C@@H]1CCCCO[C@@H](CN(C)S(=O)(=O)c2cccs2)[C@@H](C)CN([C@H](C)CO)C(=O)c2cc(NC(=O)Nc3ccc(F)cc3)ccc2O1`: “inactive”. With `C[C@@H]1CCCCO[C@@H](CN(C)CC2CC2)[C@H](C)CN([C@@H](C)CO)C(=O)c2cc(NC(=O)Nc3ccc(C(F)(F)F)cc3)ccc2O1`, the cytotoxicity call was “inactive”. The same measure for `C[C@H](CO)N1C[C@H](C)[C@@H](CN(C)C(=O)NC2CCCCC2)Oc2ccc(NC(=O)Cn3cnnn3)cc2C1=O`: “inactive”; for `C[C@H]1CN([C@@H](C)CO)C(=O)Cc2cc(NC(=O)c3ccncc3)ccc2O[C@@H]1CN(C)Cc1ccncc1`: “inactive”; for `CCNC(=O)c1cc2c(c(-c3cccc(-c4cccc(F)c4)c3)n1)[C@H](CCO)N([S@@](=O)C(C)(C)C)C2`: “active”. Consider `O=C1O[C@H](c2ccccc2)[C@H](c2ccccc2)N2[C@H]1[C@@H](C(=O)N1CCCCCCC1)[C@]1(C(=O)Nc3ccc(C#CCCO)cc31)[C@H]2c1ccc(O)cc1`, for which the cytotoxicity call was “inactive”. In the case of `N=C(N)c1ccc2nc(-c3cc(CC(=O)N[C@@H](CC(=O)O)C(=O)O)cc(-c4cc(S(N)(=O)=O)ccc4O)c3O)[nH]c2c1`, the cytotoxicity call was “inactive”.
